Reference: ChEMBL document CHEMBL3988442, “University of Dundee, Small-Polar-MMV Screening Library” (2021)
The whole screen tested about 69,000 compounds, of which about 1,000 (1.4%) showed an effect of 50% or more. This is one part of a sample in which strong results are shown more often than they occur.

Test system: Leishmania donovani
Test: Leishmania intramacrophage assay
Format: functional, organism-based
Parameters: scale not given: in the data most compounds retested in dose-response had high values

Cc1nc(CN2CCOC(Cn3cccn3)C2)nc2ccccc12 (stereo not given)
Percent Effect (30 µM): 18.44%

Cc1nc(N)sc1C(=O)N1CCC(C(O)Cc2ccccc2)CC1 (stereo not given)
Percent Effect (30.3 µM, […]): 8.209%

Cc1nn(C)c2nc(N3CCC(C(O)Cc4ccccc4)CC3)sc12 (stereo not given)
Percent Effect (30.3 µM, […]): 58.21%

Cc1ccc(N2CCC(C(O)Cc3ccccc3)CC2)nn1 (stereo not given)
Percent Effect (30.3 µM, […]): 17.05%

Cc1nn(C)c2nc(N3CCN(Cc4nccn4C)CC3)sc12
Percent Effect (30.3 µM, […]): 15.9%

Cc1nn(C)c2nc(N3CCC(C(O)c4nccn4C)CC3)sc12 (stereo not given)
Percent Effect (30.3 µM, […]): -0.9674%

Cc1nn(C)c2nc(N3CCC(C(O)c4ccccn4)CC3)sc12 (stereo not given)
Percent Effect (30.3 µM, […]): 50.06%

CN(C)C[C@@H]1CN(C(=O)Cc2ccc3ccccc3c2)C[C@@H]1CO
Percent Effect (30.3 µM, […]): -3.237%

CC(C)N1CC2(CCC1=O)CCN(C(=O)c1cc(F)ccc1Cl)CC2
Percent Effect (30.3 µM, […]): 18%

COc1ccc(CCNC(=O)CN2CCOCS2(=O)=O)cc1
Percent Effect (30.3 µM, […]): 0.9024%

CCc1noc(C2CCCCN2C(=O)c2ccc3c(c2)OCO3)n1 (stereo not given)
Percent Effect (30.3 µM, […]): 61.74%

CCc1noc(C2CCCCN2C(=O)c2cccnc2)n1 (stereo not given)
Percent Effect (30.3 µM, […]): -10.93%

CCc1noc(C2CCCCN2C(=O)c2ccccc2)n1 (stereo not given)
Percent Effect (30.3 µM, […]): -11.89%

O=C1C(CS(=O)(=O)Nc2ccc(Br)cc2)=NC(=O)n2cccc21
Percent Effect (30.3 µM, […]): -27.67%

CCc1noc(CN(CC)C(=O)c2ccc3ncsc3c2)n1
Percent Effect (30.3 µM, […]): -21.19%

CN(Cc1n[nH]c(=O)n1CCc1ccccc1F)S(C)(=O)=O
Percent Effect (30.3 µM, […]): 22.43%

COc1cccc2c1OCC(C(=O)N1CCN(CCS(C)(=O)=O)CC1)C2 (stereo not given)
Percent Effect (30.3 µM, […]): 2.664%

Cc1ccc(CN2CCC3(CCCN(Cc4ccc(F)c(F)c4)C3)C2)o1 (stereo not given)
Percent Effect (30.3 µM, […]): -12.81%

Cc1c[nH]c(CN2CCC3(CCCN(Cc4ccc(F)c(F)c4)C3)C2)n1 (stereo not given)
Percent Effect (30.3 µM, […]): 53.74%

Fc1ccc(CN2CCCC3(CCN(Cc4ncc[nH]4)C3)C2)cc1F (stereo not given)
Percent Effect (30.3 µM, […]): 24.4%

Cc1cc(C)n(C2CCN(S(C)(=O)=O)CC2)n1
Percent Effect (30.3 µM, […]): -8.348%

O=C(Nc1cc(Cl)ccc1Cl)NC1CCN(C2CCOC2)CC1 (stereo not given)
Percent Effect (30.3 µM, […]): -19.47%

O=C(NCCn1ccnc1)N1CCCN(Cc2cccs2)CC1
Percent Effect (30 µM): 32.04%

CN(C)C(=O)C1CN(c2ncccn2)CCN1C (stereo not given)
Percent Effect (30.3 µM, […]): 10.06%

COc1nc2c(cc1C(=O)N1CCCC1c1ccccn1)CCC2 (stereo not given)
Percent Effect (30.3 µM, […]): 15.04%

CCn1cnnc1C1CCN(C(=O)C(OC)c2ccccc2)CC1 (stereo not given)
Percent Effect (30 µM, 30.03 µM): 25.64%

CN1CCN(C2COC3(CCN(Cc4ccc(F)cc4)CC3)C2)CC1.O=C(O)C(F)(F)F.O=C(O)C(F)(F)F.O=C(O)C(F)(F)F (stereo not given)
Percent Effect (30.3 µM, […]): 32.4%

Fc1cnc(N2CCOC3(CCN(Cc4cccs4)CC3)C2)nc1.O=C(O)C(F)(F)F.O=C(O)C(F)(F)F
Percent Effect (30.3 µM, […]): 53.49%

CCc1ccc(CN2CCC3(CC2)CC(N2CCN(C)CC2)CO3)cc1.O=C(O)C(F)(F)F (stereo not given)
Percent Effect (30 µM, 30.03 µM): 78.58%

O=C(O)C(F)(F)F.c1cnc(NC2COC3(CCN(Cc4cccs4)CC3)C2)nc1 (stereo not given)
Percent Effect (30.3 µM, […]): -71.32%

CN1CCN(C2COC3(CCN(Cc4cccs4)CC3)C2)CC1.O=C(O)C(F)(F)F.O=C(O)C(F)(F)F (stereo not given)
Percent Effect (30.3 µM, […]): 53.18%

Cc1ccc(CN2CCC3(CC2)CC(N2CCN(C)CC2)CO3)s1.O=C(O)C(F)(F)F.O=C(O)C(F)(F)F.O=C(O)C(F)(F)F (stereo not given)
Percent Effect (30.3 µM, […]): 35.32%

CN1CCN(C2COC3(CCN(Cc4ccsc4)CC3)C2)CC1.O=C(O)C(F)(F)F.O=C(O)C(F)(F)F (stereo not given)
Percent Effect (30.3 µM, […]): 20.49%

Fc1cnc(N2CCOC3(CCN(Cc4ccsc4)CC3)C2)nc1.O=C(O)C(F)(F)F.O=C(O)C(F)(F)F
Percent Effect (30 µM, 30.03 µM): 16.14%

O=C(O)C(F)(F)F.O=C(c1ccccc1)N1CCOC2(CCN(Cc3cccs3)CC2)C1
Percent Effect (30.3 µM, […]): 5.175%
